Source: PubChem
HEK293 tox – Cytotoxic Profiling in HEK 293 Cell Line of Diverse Libraries Using Quantitative High-Throughput Screening; HEK 293 viability, ATP luminescence (CellTiter-Glo), 48-72 h; Potency, µM (titrated, usually from 115 µM), for inactives: top-dose activity change, negative = cytotoxicity, most hits filed as inhibitors; 94,000 compounds, 6.6% hits; further: potency means the concentration at half of the fitted maximal effect; on the % scale 0 is the no-effect control and ±100 the full control effect; nearly all actives have a fitted effect of over 60% in size
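HEK 293 seeded at 250 cells/well receive compound via pintool. After 48 or 72 hr at 37 degree Celsius, 5% CO2 and 95% humidity, CellTiter-Glo is dispensed and luminescence read following 10 min at room temperature.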
GPT2 inhibitor – Primary qHTS assay for inhibitors of Glutamate pyruvate transaminase 2 (GPT2); Alanine aminotransferase 2 (Homo sapiens), Q8TD30; Recombinant GPT2, coupled pyruvate oxidase/HRP Amplex Red fluorescence; Potency, µM (series often up to 57.7 µM), inactives show at the top dose activity change, negative = inhibition, most hits filed as inhibitors; 100,000 compounds, 0.25% hits; further: potency means the concentration at half of the fitted maximal effect; on the % scale 0 is the no-effect control and ±100 the full control effect; nearly all actives have a fitted effect of over 60% in size
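Recombinant GPT2 (10ng/uL) with 250uM a-KG and 2mM L-alanine, 30 min at room temperature, in HEPES pH 7.5 buffer. Pyruvate detected by pyruvate oxidase/HRP/Amplex Red fluorescence after 30 min in the dark; AOA (50uM) as positive control.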
NPR1 antag – Natriuretic polypeptide receptor (hNpr1) antagonism - Primary qHTS; Atrial natriuretic peptide receptor 1 (Homo sapiens), P16066; HEK293 hNpr1 GloSensor cGMP, ANP-stimulated luminescence; Potency, µM (highest dose often 46.3 µM), for inactives: top-dose activity change, negative = inhibition, hits mostly inhibitors; 76,000 compounds, 1.6% hits; calls by dose curve; further: potency means the concentration at half of the fitted maximal effect; on the % scale 0 is the no-effect control and ±100 the full control effect; nearly all actives have a fitted effect of over 60% in size
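Compound pre-incubated 30 min at room temperature on GloSensor-loaded HEK293 cells stably carrying hNpr1 and the pGS-40F cGMP biosensor. Stimulation uses hNppA at 0.1 nM final; luminescence is taken at baseline and 20 min post-agonist.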
NIH3T3 tox – Cytotoxic Profiling in NIH 3T3 Cell Line of Diverse Libraries Using Quantitative High-Throughput Screening. 94,000 compounds, 4.3% hits. AID 1345082, 2018. NIH 3T3 viability, CellTiter-Glo ATP luminescence, 48-72 h. Potency, µM (series often up to 96.7 µM), for the others: at the highest dose activity change, negative = cytotoxicity, most hits filed as inhibitors; further: potency means the concentration at half of the fitted maximal effect; on the % scale 0 is the no-effect control and ±100 the full control effect; nearly all actives have a fitted effect of over 55% in size
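Viability of NIH 3T3 cells after 48 or 72 hr compound treatment at 37 °C was assessed by CellTiter-Glo, with luminescence imaged following a 10 min room-temperature step.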
Luciferase inh – Firefly luciferase inhibition profiling of diverse chemical library using quantitative high-throughput screening. purified P. pyralis luciferase, luminescence, biochemical. Potency, µM (series often up to 115 µM), most hits filed as inhibitors. Luciferin 4-monooxygenase (Photinus pyralis), P08659. 76,000 compounds, 2.5% hits; further: potency means the concentration at half of the fitted maximal effect; on the % scale 0 is the no-effect control and ±100 the full control effect; nearly all actives have a fitted effect of over 65% in size
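Purified 10nM P. pyralis luciferase with 10uM D-luciferin and 10uM ATP in 50mM Tris acetate pH 7.5, 10mM Mg acetate, 0.01% Tween-20, 0.05% BSA. qHTS titration; luminescence read by CCD imager.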
Npr1 antag conf – Natriuretic polypeptide receptor (hNpr1) antagonism - Confirmation; shares compounds with NPR1 antag; HEK293 hNpr1 cGMP GloSensor luminescence, ANP-stimulated; Potency, µM (titrated, usually from 57.6 µM), for the others: top-dose activity change, negative = inhibition, hits mostly inhibitors; 1,400 compounds, 76% hits; AID 1347044, 2019; calls by dose curve; further: potency means the concentration at half of the fitted maximal effect; nearly all actives have a fitted effect of over 70% in size
NPR2 antag – Natriuretic polypeptide receptor (hNpr2) antagonism - Subtype selectivity assay. 1,400 compounds, 67% hits. Potency, µM (highest dose often 57.6 µM), inactives show at the top dose activity change, negative = inhibition, most hits filed as inhibitors. HEK293 hNpr2 GloSensor cGMP luminescence, CNP-stimulated. shares compounds with NPR1 antag; calls by dose curve; further: potency means the concentration at half of the fitted maximal effect; nearly all actives have a fitted effect of over 70% in size
Target sequence (P20594 whole entry, looked up): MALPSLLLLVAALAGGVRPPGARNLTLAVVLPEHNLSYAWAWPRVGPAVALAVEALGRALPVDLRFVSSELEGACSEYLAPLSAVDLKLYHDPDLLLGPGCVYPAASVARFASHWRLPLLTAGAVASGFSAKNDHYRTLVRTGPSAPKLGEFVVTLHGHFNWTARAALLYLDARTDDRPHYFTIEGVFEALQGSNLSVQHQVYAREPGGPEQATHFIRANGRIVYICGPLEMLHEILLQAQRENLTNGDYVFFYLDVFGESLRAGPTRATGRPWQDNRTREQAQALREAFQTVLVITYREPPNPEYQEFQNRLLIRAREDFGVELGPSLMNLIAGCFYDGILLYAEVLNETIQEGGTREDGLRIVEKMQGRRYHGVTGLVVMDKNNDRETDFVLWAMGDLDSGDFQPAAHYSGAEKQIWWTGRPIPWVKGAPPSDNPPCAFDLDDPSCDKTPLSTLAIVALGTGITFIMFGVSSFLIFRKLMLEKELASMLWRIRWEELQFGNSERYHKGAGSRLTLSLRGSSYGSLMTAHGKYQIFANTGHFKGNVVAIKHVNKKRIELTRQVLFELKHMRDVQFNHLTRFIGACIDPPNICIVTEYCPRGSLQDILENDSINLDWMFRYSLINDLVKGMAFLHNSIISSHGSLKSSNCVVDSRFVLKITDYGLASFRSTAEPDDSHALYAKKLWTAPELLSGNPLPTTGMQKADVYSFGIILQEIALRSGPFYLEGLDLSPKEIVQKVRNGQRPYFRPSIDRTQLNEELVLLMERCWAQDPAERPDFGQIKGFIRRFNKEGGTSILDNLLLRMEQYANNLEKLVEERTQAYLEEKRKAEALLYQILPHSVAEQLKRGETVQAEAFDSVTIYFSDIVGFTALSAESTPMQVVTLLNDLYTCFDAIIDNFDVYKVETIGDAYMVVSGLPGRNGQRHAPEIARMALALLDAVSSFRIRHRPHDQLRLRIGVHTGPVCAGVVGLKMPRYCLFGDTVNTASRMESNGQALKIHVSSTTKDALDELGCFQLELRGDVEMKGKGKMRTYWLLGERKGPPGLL
FLuc counter – Natriuretic polypeptide receptor (hNpr1) antagonism - Confirmation firefly luciferase (FLuc) inhibition counterscreen | purified FLuc enzyme, luminescence, Km substrate | shares compounds with NPR1 antag | Potency, µM (series often up to 57.6 µM), for the others: top-dose activity change, negative = inhibition, usual class: inhibitors | 1,400 compounds, 0.7% hits; further: potency means the concentration at half of the fitted maximal effect; 0% is about no effect
GloSensor ctrl – Natriuretic polypeptide receptor (hNpr1) antagonism - Counterscreen GloSensor control cell line | HEK293 GloSensor cGMP, SNP-stimulated, luminescence | Potency, µM (series often up to 57.6 µM), for inactives: top-dose activity change, negative = inhibition, most hits filed as inhibitors | 1,400 compounds, 69% hits | shares compounds with NPR1 antag | AID 1347051, 2019; calls by dose curve; further: potency means the concentration at half of the fitted maximal effect; on the % scale 0 is the no-effect control and ±100 the full control effect; nearly all actives have a fitted effect of over 70% in size
GPT2 conf – Confirmatory qHTS assay for inhibitors of Glutamate pyruvate transaminase 2 (GPT2); shares compounds with GPT2 inhibitor; GPT2 enzyme, coupled Amplex Red pyruvate fluorescence; Potency, µM, most hits filed as inhibitors; 95 compounds, 90% hits; AID 1671187, 2021
Starred values were filed as active, the others as inactive; [ ] = remark or other dose. Sampled rows, rich in hits. Any-hit rate of the full collection: about 10%. Unless noted, the call rests on the fitted dose curve; in most records, active means well fitted curve in the direction sought with a large enough effect; inconclusive means small, poorly fitted or top-dose-only effect, or another doubt; inactive means no such curve, though single readings can be large; an effect the other way counts as inactive or inconclusive.

What do the screens show for `O=C(NC1CCCCC1)O[C@@H]1CO[C@H]2[C@@H]1OC[C@@H]2Nc1nccc(-c2cccs2)n1`?
HEK293 tox: inconclusive; GPT2 inhibitor: 2%[88.5 µM]; NPR1 antag: 10µM*; NIH3T3 tox: 112µM*; Luciferase inh: inactive; Npr1 antag conf: 5µM*; NPR2 antag: 7.9µM*; FLuc counter: 4%[86.2 µM]; GloSensor ctrl: 7µM*

Results for COc1ccc(C2Cn3nnc(C(=O)N4CCN(C(=O)c5cccc(C)c5)CC4)c3CO2)cc1 (centres undefined) ?
HEK293 tox: 8.9µM*; GPT2 inhibitor: 3%; NPR1 antag: 14µM*; NIH3T3 tox: inconclusive; Luciferase inh: inactive; Npr1 antag conf: 19µM*; NPR2 antag: 22µM*; FLuc counter: 5%; GloSensor ctrl: 14µM*

What do the screens show for `COc1ccc(-c2ccc3nc(-c4cccc(Cl)c4)oc3c2)c(OC)c1OC`?
HEK293 tox: inconclusive; GPT2 inhibitor: inconclusive; NPR1 antag: -6%; NIH3T3 tox: -18%; Luciferase inh: inconclusive; GPT2 conf: 2.4*

What do the screens show for `C=CC(=O)Nc1cccc(Nc2nc(Nc3ccc(N4CCN(C(C)=O)CC4)cc3OC)ncc2C(F)(F)F)c1`?
GPT2 inhibitor: 3.2µM*; GPT2 conf: 2.2*

Results for C=C1C(=O)OC2C1CCC(=C)C1CC(OC(C)=O)C(=C)C12 (centres undefined) ?
GPT2 inhibitor: inactive

What do the screens show for `CNC(=O)c1cc(Nc2cccc(N(C)C)c2)cc2c1OCCN2Cc1cccnc1`?
HEK293 tox: inconclusive; GPT2 inhibitor: inconclusive; NPR1 antag: -1%[70.6 µM]; NIH3T3 tox: inconclusive; Luciferase inh: inactive; GPT2 conf: 3.5*

How did Cc1ccc(NC(=O)c2cc3n(n2)CC(c2ccc4c(c2)OCO4)OC3)cc1Cl (centres undefined) do in these assays?
HEK293 tox: inconclusive; GPT2 inhibitor: 2%; NPR1 antag: inconclusive; NIH3T3 tox: inconclusive; Luciferase inh: inactive; Npr1 antag conf: inconclusive; NPR2 antag: inconclusive; FLuc counter: -4%; GloSensor ctrl: -28%

What do the screens show for `Fc1ccc(-c2cnc3n2C[C@H](CNCc2ccccc2Cl)OC3)cc1`?
HEK293 tox: 79µM*; GPT2 inhibitor: inactive; NPR1 antag: 25µM*; NIH3T3 tox: inconclusive; Luciferase inh: inactive; Npr1 antag conf: 40µM*; NPR2 antag: 40µM*; FLuc counter: -19%[86.2 µM]; GloSensor ctrl: 40µM*

What do the screens show for `Cc1ccc(CN2C[C@H](O)C[C@H]2c2nc(-c3ccc(F)cc3)no2)cc1`?
HEK293 tox: inconclusive; GPT2 inhibitor: -25%[88.5 µM]; NPR1 antag: 2%[70.6 µM]; NIH3T3 tox: inconclusive; Luciferase inh: inactive

What do the screens show for `CCN(CC)C(=O)C1=C(C)N=C2SC=C(CC(=O)NCC3CC3)N2C1c1ccccc1` (centres undefined)?
HEK293 tox: -1%; GPT2 inhibitor: inactive; NPR1 antag: 0%; NIH3T3 tox: -12%; Luciferase inh: inactive

What do the screens show for `COc1ncccc1-c1ncc2c(n1)OCCN(c1ccccc1)C2=O`?
HEK293 tox: 0%[172 µM]; GPT2 inhibitor: 1%[88.5 µM]; NPR1 antag: -1%[70.6 µM]; NIH3T3 tox: inconclusive; Luciferase inh: inactive

Results for O=C(Nc1ccc(F)cc1)c1ccc2cc[nH]c2n1 ?
HEK293 tox: inconclusive; GPT2 inhibitor: 2%[88.5 µM]; NIH3T3 tox: inconclusive; Npr1 antag conf: 25µM*; NPR2 antag: 31µM*; FLuc counter: 0.89µM*; GloSensor ctrl: 25µM*

What do the screens show for `O=C1CCC2(CCN1Cc1ccccc1)CCN(S(=O)(=O)c1cccs1)CC2`?
HEK293 tox: inconclusive; GPT2 inhibitor: -3%; NPR1 antag: inconclusive; NIH3T3 tox: inconclusive; Luciferase inh: inactive; Npr1 antag conf: inconclusive; NPR2 antag: -28%; FLuc counter: 0%; GloSensor ctrl: inconclusive

What do the screens show for `CN(C)c1ccc2c(c1)CN(C(=O)c1cnn(C)c1)CCO2`?
HEK293 tox: -2%; GPT2 inhibitor: 1µM*; NIH3T3 tox: -24%; GPT2 conf: 0.69*

What do the screens show for `NCc1ccc(-c2ccccn2)cc1`?
HEK293 tox: inactive; GPT2 inhibitor: -19%[88.5 µM]; NIH3T3 tox: 3%[174 µM]

Results for CCCOc1ccccc1C(=O)N1CCc2onc(-c3ccccc3)c2C1 ?
HEK293 tox: inconclusive; GPT2 inhibitor: inactive; NPR1 antag: inconclusive; NIH3T3 tox: inconclusive; Luciferase inh: inactive; Npr1 antag conf: inconclusive; NPR2 antag: inconclusive; FLuc counter: 2%; GloSensor ctrl: -23%

Results for COc1cc2c(cc1OC)C(C[C@H]1CN(C(=O)c3cccnc3)CC[C@H]1CC(=O)O)=NCC2 ?
HEK293 tox: -6%; GPT2 inhibitor: inactive; NPR1 antag: -3%; NIH3T3 tox: -19%; Luciferase inh: inactive

What do the screens show for `N#Cc1ccc(CN2CCC3(CC2)CC(c2cccnc2)=NO3)cc1`?
HEK293 tox: 79µM*; GPT2 inhibitor: inactive; NPR1 antag: 22µM*; NIH3T3 tox: -20%[138 µM]; Luciferase inh: inactive; Npr1 antag conf: 20µM*; NPR2 antag: 22µM*; FLuc counter: 1%[86.2 µM]; GloSensor ctrl: 18µM*

Results for c1ccc(Nc2cc3c(cn2)NCCN(Cc2ccccn2)C3)cc1 ?
HEK293 tox: inconclusive; GPT2 inhibitor: -81%[88.5 µM]; NPR1 antag: 2%[70.6 µM]; NIH3T3 tox: -18%[138 µM]; Luciferase inh: inactive; GPT2 conf: 3.5*
